The supplement of paper PMC3334620
Whole data set: some 33,000 sequences, median “E-score (-0.5 to 0.5)” near -0.016, cut for the highest 2% near 0.3. The entries come from a sample that favours the highest values as a whole.

Target: T1, Yer184c (UniProt P39961)
T1 sequence: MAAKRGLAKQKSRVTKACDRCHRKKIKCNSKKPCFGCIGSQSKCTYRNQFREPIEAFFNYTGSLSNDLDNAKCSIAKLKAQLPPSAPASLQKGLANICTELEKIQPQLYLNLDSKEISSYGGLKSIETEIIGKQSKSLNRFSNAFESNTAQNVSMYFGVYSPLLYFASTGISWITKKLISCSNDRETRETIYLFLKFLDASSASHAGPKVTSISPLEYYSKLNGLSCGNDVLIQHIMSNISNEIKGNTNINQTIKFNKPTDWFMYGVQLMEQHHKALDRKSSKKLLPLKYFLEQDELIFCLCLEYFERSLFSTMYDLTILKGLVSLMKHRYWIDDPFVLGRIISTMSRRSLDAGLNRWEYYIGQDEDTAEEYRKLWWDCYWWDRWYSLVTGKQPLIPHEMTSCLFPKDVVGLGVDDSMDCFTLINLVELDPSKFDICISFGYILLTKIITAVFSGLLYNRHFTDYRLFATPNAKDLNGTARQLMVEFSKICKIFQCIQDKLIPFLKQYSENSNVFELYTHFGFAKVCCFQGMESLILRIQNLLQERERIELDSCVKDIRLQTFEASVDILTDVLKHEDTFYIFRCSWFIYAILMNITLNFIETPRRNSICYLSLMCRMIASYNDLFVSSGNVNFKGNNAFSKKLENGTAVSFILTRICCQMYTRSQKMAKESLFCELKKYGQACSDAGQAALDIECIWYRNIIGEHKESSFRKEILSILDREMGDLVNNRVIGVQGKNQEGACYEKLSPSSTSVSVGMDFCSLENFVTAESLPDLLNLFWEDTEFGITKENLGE
Test: PBM E-score (8-mer binding enrichment) (E-score (-0.5 to 0.5)); higher = stronger / more preferred TF binding
Details: protein concentration: 100 nM; construct: GST-full length
Outline: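 Using PURExpress in vitro transcription/translation, GST-tagged yeast transcription factors were made in full-length or DNA-binding-domain form. These were applied at about 100-200 nM to double-stranded universal all-10-mer Agilent arrays, and bound protein was detected with fluorescent anti-GST. Scans were normalised with masliner before the Universal PBM Analysis Suite assigned E-scores to ungapped eight-base words pooled with their reverse complements.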

Sequence | PBM E-score
ACCAAAGT | -0.0125
CGATAAAG | -0.00214
CGTTCGGA | 0.342
AGCCGGCC | 0.333
CAATCTGC | -0.14
ACAAGAAG | 0.048
CTTCCGGA | 0.402
CTATTTAA | 0.0903
ATATTTCG | 0.318
ATAAAAAC | 0.305
GCGGTTAA | 0.0539
ATGCCGTC | 0.0209
AATCCGGT | 0.36
AGCGTTGG | -0.251
GTCTTAAC | -0.122
ATAAAAAA | 0.289
ACCGGAAG | 0.279
ACGGCAAG | 0.0759
ATCCATAA | 0.168
AACGGATT | 0.343
AAGCTCCG | 0.339
CGGAATTC | 0.277
CGGACAAG | 0.234
GATCGGAC | 0.322
AACTGGGA | -0.151

Sequence | PBM E-score
GTAAGGCA | -0.206
GCGGGACC | -0.0189
ACGGAAAC | 0.306
GGTCGAAA | -0.168
CCTGGGCA | -0.276
GCCGAGGC | 0.386
TACGCCGA | 0.237
TCCGAGGA | 0.196
CACCCCCA | -0.206
ACGGCTTA | 0.193
CAATGGAG | -0.164
CATCCGTA | 0.206
TTAGGAAA | 0.146
GCAATAGA | -0.0314
ATCTCCGG | 0.435
CCGACTGA | 0.00051
ATTTTTTA | 0.274
GAACAATA | 0.313
CCGAAAAC | 0.243
ACCCTACA | -0.0427
CCGGCAAA | 0.374
ACAATTGT | 0.097
ACCGTTGG | -0.244
GAATACGA | 0.118
ACGGAACT | 0.197

Sequence | PBM E-score
AGCCGGCT | 0.36
CCAGCTTC | -0.0253
CGTCCGGC | 0.296
ATCCGTAA | 0.149
TTACGGAA | 0.355
CCGGAGTA | 0.381
GTCTCGGA | 0.227
ACGGCACG | 0.194
GGATATGA | 0.0918
ATCGGAGA | 0.216
GCACCGGA | 0.33
CGATACAC | -0.00964
CCCGGCCA | 0.209
CAGGATCG | -0.0543
TACGGATA | 0.195
CTTCTTGA | -0.0452
ATGACGGA | 0.198
AACTCCGA | 0.325
AAATCGGT | 0.0224
ACGCGGAG | 0.143
CAGTGGAC | -0.0743
GCTTTTCC | 0.109
AGATGGCG | 0.0474
CCGGCTCA | 0.362
CCCCAATA | -0.244

Sequence | PBM E-score
AGCAGTGC | -0.185
GCCGGCAA | 0.424
TCTCGGCA | 0.35
CGAGCTCC | 0.0493
CTTCCGTA | 0.322
GTCCGGAA | 0.429
GCTTCGCA | -0.163
AGTAGCTC | -0.00154
ATCGGAAG | 0.211
ATCGGCCC | 0.113
CCGGTCCC | 0.0884
ATTCGGTC | 0.244
AGTATCCG | 0.332
CGACCGAA | 0.273
TATGTACA | -0.0329
ACATCCGA | 0.346
CTCCAGTC | -0.195
GGTAGGTA | -0.127
GGGAACCA | -0.222
GGGTCAAA | 0.0026
AAAAGCCG | 0.244
ATAATTAG | 0.203
CAGCCGCC | 0.0636
GTATCGGA | 0.208
AGGAACTA | -0.103

Sequence | PBM E-score
ACTTGCCG | 0.142
ACTAAGGC | -0.0457
AGAAGCTC | 0.0486
ATAATTAT | 0.386
ATTGCCGC | 0.162
GAATCGGA | 0.318
CTCCAGAG | -0.154
CATTCGGC | 0.269
ACTAGCGG | -0.0521
GACACTCA | -0.0521
TATATAAA | 0.289
CCGGGTAC | 0.117
CCGGAAGC | 0.329
GCCGGTGA | 0.235
AAACTGTC | -0.133
CCAAGCGG | -0.15
GAGTCAGC | -0.101
CATCCGGC | 0.358
CACCGAAC | 0.143
CAGCCCTA | -0.0337
ACCGGGAT | 0.256
AGGCCGAG | 0.143
ATATATCG | 0.312
ATTTCGGG | 0.157
ATACTCCA | -0.081

Sequence | PBM E-score
ACCTAGTC | -0.244
ACCCCACC | 0.0874
ACTGCCGA | 0.262
GCCCAGTA | -0.14
ACAACGGT | -0.0406
ATAGGAGG | -0.285
CCGGCACA | 0.314
CGTGCTGC | -0.0543
GTGACATA | 0.121
ATTCCCGG | 0.384
GTAGGTTA | -0.00416
AGGTTATC | -0.0359
AACGATGT | 0.13
AACCGGCA | 0.238
GTTCCGTA | 0.276
AGAGCCGC | 0.0235
CACCAGAC | -0.00896
CTCCGGCA | 0.359
GCCGCGAA | -0.0654
AGAAATAA | 0.19
AACGCCGG | 0.317
GACACCTA | -0.129
CCGGTCCA | 0.0407
TCGGTTAA | 0.333
AGATTCCG | 0.338

Sequence | PBM E-score
ACCCGGGT | 0.299
ATTTTATG | 0.217
ATTCTGCA | 0.124
CATGCTTA | -0.103
ATTTGCCA | -0.0738
AGTCCGGC | 0.289
CGGAACCG | 0.364
GACGGAAC | 0.125
CAGTGGCC | -0.0943
ACCCGAGT | 0.0508
AGCGCCAA | -0.231
ATATTATG | 0.261
CCGGGTAA | 0.348
CCAGCGGG | 0.134
ATTGTTTC | 0.324
CCGGCAAC | 0.293
CGCGGCCC | 0.0857
ATCACAAT | 0.0634
AGTTGACA | 0.0221
AAATATTA | 0.206
ACGGCAGG | -0.117
CAACCGGA | 0.373
ACCGAAGC | 0.1
ATTGCCCA | -0.102
CTGTGTTC | 0.093

Sequence | PBM E-score
CCCTTTGA | -0.266
CATTCGGG | 0.141
AACGCCGA | 0.415
ACTCGGCC | 0.121
AACGATAA | 0.0408
CTCCGGGA | 0.205
GTAGTGGA | 0.177
AGTTTCCC | -0.0163
CGCCGATC | 0.129
CGCAACGA | 0.0385
ATGGCGTA | -0.111
GAGGAGCA | -0.0781
GTGCAGAA | 0.0359
ATCTTCGG | 0.35
GGATATTA | 0.132
GTAAGGAA | -0.0396
ATTTATTC | 0.329
ACGAAGAA | 0.258
ACCGCCGG | 0.291
AACAAGAA | 0.257
ACCTGCTA | -0.00094
ACGCCGCG | 0.0694
GTATCTTA | 0.197
CCGAATTC | 0.334
TAATCTGA | -0.00734

Sequence | PBM E-score
GGGAAACA | 0.22
CGATGCAA | -0.00579
CTCGGAAA | 0.289
GTTTCAGA | 0.0364
AGTCTAGG | -0.144
CCCTAGAC | -0.189
ACGAATCC | 0.115
AATCGGAC | 0.152
ATTTTTCA | 0.169
ATGGAGAC | -0.176
GGGACAAC | -0.0988
ACGGATTG | 0.161
CTCGGCGC | 0.357
ATGCTCTC | -0.0198
TGTTTTAA | 0.327
ATACTCCC | 0.059
CGGCACCA | 0.256
ACTCCGGG | 0.265
ACTCGGGA | 0.199
